Experimental data from PubChem BioAssay (NCI).
The panel holds about 83,000 compounds, 20% with a hit somewhere; the sample as a whole holds those more often.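 Each cell line was grown in a 96-well plate and treated with one concentration of compound for 48 hours. Values below 10 were considered active.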 A number with no mark means an inactive call. The source made the active and inactive calls.

Tests used:
Assay in all cases: NCI-60 one-dose screen, 48 h (100 = growth as untreated, 0 = no growth, -100 = all killed)
Conditions in all cases: 10 µM unless noted
HCT-15 colon = tested on: HCT-15 colon
HT29 colon = tested on: HT29 colon
SNB-75 CNS = tested on: SNB-75 CNS
SNB-19 CNS = tested on: SNB-19 CNS
U251 CNS = tested on: U251 CNS
PC-3 prostate = tested on: PC-3 prostate
SK-MEL-5 melanoma = tested on: SK-MEL-5 melanoma
UACC-62 melanoma = tested on: UACC-62 melanoma
LOX IMVI melanoma = tested on: LOX IMVI melanoma
SK-MEL-28 melanoma = tested on: SK-MEL-28 melanoma

| SMILES | growth (HCT-15 colon) | growth (HT29 colon) | growth (SNB-75 CNS) | growth (SNB-19 CNS) | growth (U251 CNS) | growth (PC-3 prostate) | growth (SK-MEL-5 melanoma) | growth (UACC-62 melanoma) | growth (LOX IMVI melanoma) | growth (SK-MEL-28 melanoma) |
| --- | --- | --- | --- | --- | --- | --- | --- | --- | --- | --- |
| Cc1ccc(NC(=O)CCl)cc1Cl | 80.9% | 107% | 91% | 94.5% | 80.5% | 86.8% | 87.2% | 80.5% | 6.84% (active) | 107% |
| CC(C)(C)c1ccc([I+]c2ccc(C(C)(C)C)cc2)cc1 | 69.4% | 11% | 18.7% | 13.8% | 3.28% (active) | 0.197% (active) | -94.7% (active) | -42.2% (active) | -88% (active) | 6.31% (active) |
| N#CCc1ncc(-c2ccc(C(F)(F)F)cc2)c(NC2CCCCCC2)n1 | 22.1% [100 µM] | 14% [100 µM] | 52.5% [100 µM] | 45.2% [100 µM] | 22.4% [100 µM] | -3.13% [100 µM] (active) | 22.9% [100 µM] | 42.1% [100 µM] | 25% [100 µM] | 65.8% [100 µM] |
| CCOC(=O)c1cc(-c2ccc(OC)cc2)[nH]c1NNC(=O)CCOC | 111% | 112% | 106% | 103% | 101% | 93.2% | 99.3% | 93.6% | 94.8% | 114% |
| Brc1ccc(-c2nc3ccccc3s2)cc1 | 91.6% | 107% | 80.6% | 94.9% | 96.1% | 83.6% | 94.4% | 89.1% | 89.5% | 109% |
| Cc1ccc(S(=O)(=O)N/N=C2\CC3CCC2C3)cc1 (stereo not given) | 96% | 108% | 85.7% | 101% | 96.8% | 95.8% | 99.8% | 103% | 103% | 109% |
| CCCC[N+](C)(N)CCCC | 98% | 101% | 93.3% | 104% | 106% | 90.5% | 108% | 105% | 87.3% | 109% |
| O=C(Nc1cccc(Cn2c(=O)[nH]c3ccc(Oc4ncccn4)cc3c2=O)c1)c1cc(Cl)cc(Cl)c1 | 77.3% | 47.4% | 42.6% | 69.4% | 51.1% | 64.5% | 56.8% | 66.6% | 86.3% | 60.7% |
| FC(F)(F)c1cccc(-c2[nH]ncc2-c2nnnn2-c2ccccc2)c1 | 35.6% | 15.1% | 47.5% | 50.8% | 30.1% | 44% | 20.8% | 36.9% | 44.8% | 60.8% |
| CC(O)c1cc[cH-]c1.[Fe+2].c1cc[cH-]c1 (stereo not given) | 95.3% | 110% | 92% | 105% | 98.2% | 98.2% | 98.2% | 108% | 126% | 112% |
| C=CCNC(=S)NNc1ccc([N+](=O)[O-])cn1 | 100% | 90.5% | 81.8% | 103% | 101% | 100% | 94.3% | 99.3% | 82% | 106% |
| COc1cc(N)c2nccc(C)c2c1OC | 115% | 111% | 103% | 109% | 99.4% | 108% | 101% | 93.7% | 96.2% | 115% |
| Clc1ccc(N/N=C(/c2ccccc2)c2ccccn2)nc1 | 16.2% | 36.1% | 43.4% | 60.1% | 42.1% | 35.5% | 25.3% | 32.5% | 21.5% | 51.9% |
| C/C(=N\Nc1ccc(Cl)cn1)c1ccc2ccccc2n1 | 13.4% | 16.3% | 32.5% | 24.7% | 6.99% (active) | 17.7% | -45% (active) | -7.97% (active) | 2.73% (active) | 17.5% |
| CCCCCCN(CCCCCC)CCC(=O)Nc1ccc(S(=O)(=O)c2ccc(NC(=O)CCN(CCCCCC)CCCCCC)cc2)cc1 | 72.9% | 29.9% | 71.3% | 88% | 88.4% | 76.6% | 90% | 91.3% | 76.5% | 91.9% |
| COc1ccc(C(=O)CN2C(=O)NC(c3ccccc3)(c3ccccc3)C2=O)cc1 | 99.5% | 100% | 86.7% | 102% | 101% | 95% | 99.7% | 99.4% | 98% | 103% |
| CC1=C[C@@H]2c3c(c(O)c(O)c4oc5cc(O)cc(O)c5c(=O)c34)[C@@H](c3cc(O)c(O)c4oc5cc(O)cc(O)c5c(=O)c34)[C@@H]2C(C)(C)C1 | 25.4% | -19.6% (active) | 16.7% | 7.8% (active) | -8.73% (active) | 2.82% (active) | -78% (active) | -61.5% (active) | -98.2% (active) | -1.44% (active) |
| CCn1cnc(C[C@H](NC(=O)[C@@H](NC(=O)Nc2cc(C(F)(F)F)cc(C(F)(F)F)c2)C(C)(C)C)C(=O)OC)c1 | -68% [100 µM] (active) | -82.9% [100 µM] (active) | -98.8% [100 µM] (active) | -98.2% [100 µM] (active) | -94.5% [100 µM] (active) | -91.2% [100 µM] (active) | -98% [100 µM] (active) | -98.7% [100 µM] (active) | -87.4% [100 µM] (active) | -96% [100 µM] (active) |
| COc1ccc(-c2nc(N)n(C(=S)Nc3ccccc3)n2)cc1 | 102% | 99.4% | 70% | 99.5% | 103% | 92.3% | 94% | 98% | 94.3% | 116% |
| CC(=N\N=C(N)N)/C(=N/N=C(N)N)c1ccccc1 | 103% | 42.7% | 88.4% | 68% | 80.7% | 75.2% | 102% | 103% | 95.6% | 110% |
| NC(=O)c1c(Nc2ccccc2)nn2cc(-c3nc4ccccc4s3)c(N)nc12 | 101% | 103% | 88.9% | 92.7% | 101% | 91.4% | 97.3% | 97.3% | 94% | 113% |
| CC(=O)c1ccc2c(c1)c1ccccc1n2C | 102% | 91.1% | 82.5% | 90.8% | 94.8% | 89.2% | 103% | 83.2% | 97.1% | 107% |
| Cc1cc2c(-c3nc4ccccc4[nH]3)c(O)c(O)cc2c(O)c1-c1c(C)cc2c(-c3nc4ccccc4[nH]3)c(O)c(O)cc2c1O | 11.9% | 10.5% | 5.43% (active) | 7.78% (active) | -58.7% (active) | 6.02% (active) | -8.04% (active) | -16.6% (active) | -26.5% (active) | 19.8% |
| CCCCCCCCCCCCCCCC[n+]1cccc(C#N)c1 | 13.1% | 27.1% | 74.8% | 26.4% | 29.7% | 25.1% | 58.3% | 83.9% | 12.4% | 83% |
| CCOC(=O)C1=NN(c2ccccc2)C2=NC(=O)/C(=C\c3cn(-c4ccccc4)nc3-c3cc4ccccc4o3)C(=O)N12 | 101% | 98% | 94.7% | 89.5% | 99.4% | 88.2% | 94.3% | 82.3% | 95.9% | 110% |
| CCCCCCCCc1ccc(OCCOCC[N+](C)(C)CC)cc1 (tested in a mixture with another compound) | 98.4% | 25.5% | 9.08% (active) | 16.4% | 20.8% | 42.6% | -52.3% (active) | 9.07% (active) | 29.1% | 16% |
| CN(C)CCOC(=O)C(C)(C)C | 101% | 99.7% | 100% | 99.4% | 102% | 93.6% | 105% | 93.3% | 105% | 26% |
